# From PubChem BioAssay AID1454 (National Center for Advancing Translational Sciences (NCATS), 2008)
# The whole screen tested about 130,000 compounds, of which about 550 (0.42%) were called active. About 4% were inconclusive and are not listed. This is one part of a sample in which actives are shown more often than they occur. Unmarked numbers belong to inactive results. Calls follow the shape of the dose curve; as a rule, active = well fitted inhibition curve with a large enough effect; inconclusive = small, poorly fitted or top-dose-only effect, or effect the other way; inactive = flat fitted curve, though single readings scatter.
# Experiment: qHTS Assay for Inhibitors of the ERK Signaling Pathway using a Homogeneous Screening Assay; Stimulation with EGF; also: nearly all actives have a fitted effect of over 55% in size;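 as to activity change, negative = inhibition: plate controls were stimulated vehicle wells for no effect and unstimulated vehicle basal for full effect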
# Conditions: HEK293-V1b, EGF-stimulated phospho-ERK AlphaScreen; series mostly up to 11.5 µM; activity change, negative = inhibition: at the top concentration
# Source text: NIH Chemical Genomics Center [NCGC]
# NIH Molecular Libraries Screening Centers Network [MLSCN]
# Assay Submitter (PI): Dr. Wei Zheng, NCGC/NIH
# The Ras/extracellular-signal-regulated kinase (ERK) mitogen activated protein (MAP) kinase signaling pathway (ERK1/2 cascade) plays a key role in transmitting signals from the cell surface to the nucleus (Nishida and Gotoh 1993; Chang and Karin, 2001). The cascade is initiated by the small G-protein Ras, which recruits Raf from the cytosol, where activation occurs. Alternatively, this pathway can be activated by elevating intracellular cAMP, or by activation of a receptor tyrosine kinase as epidermal growth factor receptor.
# Activation of the ERK pathway is essential in increased cell division and cell survival. Sustained and constitutive activation of the ERK pathway, however, has been linked to uncontrolled cell proliferation, increased cell survival, and tumor progression. Thus, the ERK has been as an attractive target for cancer chemotherapy in the past few years (Sebolt-Leopold and Herrera, 2004). Given its physiological and pathological importance, assessment of ERK phosphorylation has been broadly performed in both basic research and drug discovery. Most assays for the measurement of ERK phosphorylation use the antibody-based detection methods, such as western blot and ELISA. These assays require multiple reagent additions with cell wash steps and are not suitable for high throughout screening.
# The current cell-based ERK phosphorylation assay was performed using AlphaScreen platform. AlphaScreen is a two bead-based proximity-dependent chemical energy transfer luminescent assay platform. The assay reagents (ERK SureFire(TM) kit) were supplied from TGR BioSciences (Australia). In the presence of specific antibodies, phosphorylated ERK will bring "donor" and "acceptor" beads to a proximity range (<200 nm), and subsequently lead a chemical luminescent reaction upon exciting donor beads with 680 nm laser. To exclude the assay-related false positives, we used a biotinylated rabbit IgG to perform counter-screen. The biotinylated antibody mimics the phosphorylated ERK1/2 for bringing streptavidin coated beads and protein-A coated beads to a proximity range for the AlphaScreen detection.
# NCGC Assay Protocol Summary:
# HEK293 cells stably expressing type-1 vasopressin receptor (V1b) were maintained in DMEM medium (Invitrogen, Carlsbad, CA) at 37C under a humidified atmosphere containing 5% CO2 and 95% air. The medium contained 10% FBS, 2 mM L-glutamine, non-essential amino acid, pyruvate and 50 U/ml penicillin and 50 ug/ml streptomycin (Invitrogen). The aliquots of frozen cells were stored at -135C and used for the compound screening. All compounds were screened as titrations from 0.6 nM to 46 uM final concentration. Epidermal growth factor (EGF) was used to stimulate the ERK phosphorylation pathway. The ERK phosphorylation in cells was determined using an AlphaScreen assay kit provided by […]. Data were normalized to the controls for basal activity (DMSO only) and 100% activation (25 nM EGF). AC50 values were determined from concentration-response data modeled with the standard Hill equation.
# (1) Seed 4 ul/well of resuspended frozen HEK293 cells containing 2000 cells in white 1536-well plates for overnight with 1% FBS at 37C under a humidified atmosphere containing 5% CO2 and 95% air.
# (2) Add 23 nL compounds in DMSO solution. The final titration was 0.6 nM to 46 uM.
# (3) Incubate at 37C for 30 min.
# (4) Dispense 0.5uL EGF (25 nM in final)
# (5) Incubate at 37C for 5 min.
# (6) Dispense 0.5uL of 1:2 diluted 5x lysis buffer.
# (7) Incubate at 37C for 10 min.
# (8) Dispense 1.5uL of mixture of activation buffer and reaction buffer with AlphaScreen beads (streptavidin donor beads and protein-A acceptor beads, 10 ng/well for each).
# (9) Incubate at room temperature for 5 hr.
# (10) Detect the assay plate in an EnVision plate reader (PerkinElmer) using the AlphaScreen detection mode.
# […]
# Potency is read from the fitted curve at half-maximal effect.
SMILES,"activity change, negative = inhibition",Potency
CC(=O)c1cccc(NC(=O)[C@@H](NC(N)=O)C(C)C)c1,-0.0389%,–
O=C(CN1CCN(Cc2ccc(F)cc2Cl)C1=O)NCc1cccs1,-0.134%,–
CCCc1nc2c(c(=O)c3ccccc3n2C)c(=O)n1-c1cc(C)cc(C)c1,2.8% [at 57.5 µM],–
CCn1c(SCc2cc(=O)n3ccsc3n2)nc2ccccc21,1.03%,–
CC(=O)Nc1cccc(-c2nc3ccccc3s2)c1C,-1.53%,–
CN(c1ccccc1)S(=O)(=O)c1ccc(Cl)c(C(=O)OCC(=O)N2CCOCC2)c1,-4.38%,–
COC(=O)Cc1ccc(Oc2ncc(C(F)(F)F)cc2Cl)cc1,1.69%,–
O=C(Nc1ccccc1Cl)/C(Cl)=C(\Cl)S(=O)c1ccccc1 (stereo unspecified),–,31.6 µM (active)
O=c1oc2ccccc2cc1-c1csc(Nc2ccc(O)cc2)n1,–,39.8 µM (active)
Oc1oc(-c2ccccc2Br)nc1/C=N/c1ccccn1,11%,–
CCN(CC)CCCN=Cc1c(O)n(-c2ccc(C)cc2)c(=O)c2ccccc12,-15.5% [at 57.5 µM],–
CCCn1c(NC(=O)C23CC4CC(CC(O)(C4)C2)C3)nc2ccccc21,0.399%,–
CCNc1nc(-c2cc3ccccc3o2)cs1,-4.57%,–
CCC/C(C)=N\Nc1nc2c(c(=O)n(C)c(=O)n2C)n1C,2.86% [at 57.5 µM],–
Cc1[nH]n(C)c(=O)c1N=Nc1ccc(S(C)(=O)=O)cc1,-9.46% [at 57.5 µM],–
O=C(CSc1nnnn1-c1ccc(O)cc1)c1ccc(F)cc1,-7.72% [at 57.5 µM],–
O=C(CN1CCCC1)N1CCN(c2ccccc2)CC1,5.85%,–
CCOc1ccc(-c2nc(N)ncc2-c2ccccc2OC)c(O)c1,-12.6% [at 57.5 µM],–
COCCCNC(=S)N(Cc1ccccc1)Cc1ccc(F)cc1,0.532%,–

SMILES,"activity change, negative = inhibition",Potency
Cc1nc2cc(NC(=O)Nc3cccc(F)c3)ccc2n1C,-11.2% [at 57.5 µM],–
O=C(NNC(=O)c1ccccc1[N+](=O)[O-])Nc1ccccc1C(F)(F)F,-11%,–
O=C(NNC(=S)NC(=O)c1cn(-c2ccccc2)nc1-c1ccccc1)c1ccncc1,-5.14% [at 57.5 µM],–
Oc1ccc(-c2nnc(Nc3ccccc3)c3ccccc23)cc1,-5.01% [at 57.5 µM],–
O=C(O)c1cccnc1Sc1ncnc2sc3c(c12)CCC3,-13.3% [at 57.5 µM],–
O=C(COC(=O)c1ccc(Cl)nc1)NCc1cccs1,-3.16%,–
CCOC(=O)C1=C(c2ccc(OC)cc2)C(=O)c2ccccc2C1=O,–,31.6 µM (active)
CN(C)c1ccc(/C=N/NC(=O)C(O)c2ccc(Br)cc2)cc1 (stereo unspecified),13.4%,–
O=C(CSc1nncs1)NC1CCCc2ccccc21 (stereo unspecified),-7%,–
CN(C)S(=O)(=O)c1ccc(C(=O)NCC(C)(C)N2CCOCC2)cc1,-14.2% [at 57.5 µM],–
COc1ccc(/C=C/c2nnc(NC(=O)C(C)C)s2)cc1,1.71% [at 57.5 µM],–
COC(=O)c1ccccc1NC(=S)NC(=O)c1ccccc1F,-0.514%,–
NCCCCCC(=O)N/N=C/c1ccc2nccnc2c1,-2.5% [at 57.5 µM],–
Cn1nc(C(F)(F)F)cc1-c1ccc(/C=C(\C#N)C(=O)c2cccc(C(F)(F)F)c2)s1,-4.59% [at 57.5 µM],–
CC(CO)NCC12CC3CC(CC(C3)C1)C2 (stereo unspecified),-23.6%,–
COc1ccc(NC(=S)NCC2CCN(c3ccc(OC)cc3)C2)cc1 (stereo unspecified),–,25.1 µM (active)
CSc1ccc(CN(C)CC(=O)NCc2ccc(F)cc2)cc1,-3.97%,–
Cc1ccc(CN(Cc2cccnc2)C(=S)Nc2cc(Cl)ccc2C)cc1,4.9%,–
O=C(NNC(=O)c1ccc(Cl)cc1Cl)c1cccs1,4.42%,–

SMILES,"activity change, negative = inhibition",Potency
O=C(NC(=S)NC1CCSC1=O)c1ccccc1F (stereo unspecified),–,20 µM (active)
CC(C)=NN1C(=O)c2ccccc2NC1(C)C,-17.9% [at 57.5 µM],–
O=C1CN(C(=O)CN2C(=O)NC3(CCCCC3)C2=O)c2ccccc2N1,0.303%,–
CCN(CC)CCCSc1nc2ccccc2s1,-6.48%,–
O=C(Nc1cc(Cl)cc(Cl)c1)C(NCCCO)c1ccccc1 (stereo unspecified),7.53%,–
O=C(NNC(=O)c1cnccc1C(F)(F)F)c1ccc(Cl)cc1,-8.71% [at 57.5 µM],–
COc1ccc(OCC(O)CNCCNc2nccc(C(F)(F)F)n2)cc1 (stereo unspecified),2.31% [at 57.5 µM],–
COC(=O)c1cc(S(=O)(=O)N2CCC(C(N)=O)CC2)oc1C,-0.656% [at 57.5 µM],–
O=C(N/N=C1\CCSC1)c1cc(Cl)ccc1O,1.16%,–
Cc1ccc(S(=O)(=O)N(C)C)cc1NC(=O)c1n[nH]c(=O)c2ccccc12,-4.99% [at 57.5 µM],–
O=C(NCCc1csc(-c2ccccc2)n1)c1ccccc1F,5.73% [at 57.5 µM],–
COc1ccc(CCNC(=O)C(=O)NCC2CCNCC2)cc1OC,-2.48% [at 57.5 µM],–
COc1ccc(NC(=S)NCCN2CCC(C)CC2)cc1,23.5%,–
O=C(Cc1ccc(F)cc1)N1CCN=C1SCc1cccc([N+](=O)[O-])c1,-1.53%,–
O=C(NCc1ccccc1Cl)C1CCN(S(=O)(=O)N2CCOCC2)CC1,-3.09%,–
O=C(/C=C/c1ccccc1)Oc1coc(CSc2ncccn2)cc1=O,2.15%,–
C=CCOc1c(CNn2cn[nH]c2=S)cccc1OC,1.88%,–
CCCn1nc(Oc2nc(NC(C)C)nc(N(C)C)n2)ccc1=O,-6.22%,–
